# Laboratory results reported in PubChem BioAssay.
# Values joined by “and” are separate entries in the source; they are usually repeats but may differ in a detail not shown here. Equal entries are not always repeated. Active and inactive are the calls of the source. Rule as the data show it, unless noted: active = inhibition above about 80%; inactive = the rest.
# Experiments:
# [1] = tested on: Aerobactin synthetase IucA (Klebsiella pneumoniae); assay: IucA aerobactin synthetase inhibitors, biochemical, Tocris library, absorbance (AID 1345561; call rule not given here;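 also: 100% = enzyme without compound and 0% = no enzyme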); conditions: purified IucA enzyme assay, absorbance (OD) read-out; stronger effect = lower value;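 tested at 8 µM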
# [2] = sensitizers of A549 cells to miR-34 induction, primary screen, imaging, A549 dox-inducible miR-34, nuclei and caspase counts (AID 1347080;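 active = compounds whose cell count with miR-34 switched on is under 0.7 times the count with it off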); conditions: A549 miR-34 inducible, Hoechst nuclei count, 48 h
# [3] = viability rescue of complex I mutant cybrids, primary screen, cell-based, galactose medium, ATP luminescence (AID 1645843;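 active = z-score of at least 1.8 in each of two replicates, scored against plate mean and spread of sample wells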;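 also: positive z means more ATP and so rescue of galactose-driven cybrid death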); conditions: complex I mutant cybrid cells, 72 h, stronger effect = higher value
# [4] = survival rescue of mitochondrial mutant cells in low glucose, primary screen, MELAS cybrids, Rieske KO mouse fibroblasts, CellTiter-Glo (AID 1508586;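 active = mean z-score across replicates of 1.96 or higher in either the MELAS or the Rieske mutant cell line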;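 also: z relative to plate mean and SD of compound and empty wells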)
# [5] = LFS_MB_P medulloblastoma growth inhibition, cell-based, chromothripsis tumors, cisplatin or BGB combos (AID 1671449); conditions: LFS_MB_P medulloblastoma cells;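 also: cells exposed for 96 hours; 0% = vehicle DMSO and 100% = killing by high DMSO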
# [6] = HDN33 neuroblastoma growth inhibition, cell-based, chromothripsis tumors, cisplatin or BGB combos (AID 1671450); conditions: HDN33 neuroblastoma cells, stronger effect = higher value;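 also: cells exposed to compound for four days; 0% = vehicle DMSO and 100% = cell killing by high DMSO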
# [7] = ICB984 medulloblastoma cell growth inhibition, synergistic combos for chromothripsis tumors, cisplatin or BGB combos (AID 1671451; call rule not given here;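 also: cells exposed for 96 hours before readout; 0% = vehicle DMSO and 100% = killing by high DMSO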); conditions: ICB984 medulloblastoma cells, drug combinations, stronger effect = higher value
# [8] = LFS_MB_1R medulloblastoma cell growth inhibition, synergistic combos for chromothripsis tumors, cisplatin or BGB combos (AID 1671452); conditions: LFS_MB_1R medulloblastoma cells, stronger effect = higher value;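 also: cells exposed for 96 hours before readout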
# [9] = HTB85 osteosarcoma cell growth inhibition, synergistic combos for chromothripsis tumors, BGB or cisplatin IC20 combos (AID 1671453); conditions: HTB85 osteosarcoma cells, drug combinations, stronger effect = higher value;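 also: cells exposed for 96 hours before readout; 0% = vehicle DMSO and 100% = high DMSO killing control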
# [10] = CRL2098 osteosarcoma cell growth inhibition, synergistic combos for chromothripsis tumors, BGB or cisplatin IC20 combos (AID 1671454); conditions: CRL2098 osteosarcoma cells, drug combinations, stronger effect = higher value;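 also: cells exposed for 96 h before readout; 0% = vehicle DMSO and 100% = killing by high DMSO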
# [11] = HD-MB03 medulloblastoma cell growth inhibition, synergistic combos for chromothripsis tumors, BGB or cisplatin IC20 combos (AID 1671455; in the data active = inhibition above about 83%;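 also: 0% = vehicle DMSO and 100% = high DMSO as cytotoxic control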); conditions: HD-MB03 medulloblastoma cells, stronger effect = higher value
# [12] = UWB1.289 ovarian carcinoma cell growth inhibition, synergistic combos for chromothripsis tumors, BGB or cisplatin combos (AID 1671456); conditions: UWB1.289 ovarian carcinoma cells, stronger effect = higher value;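 also: cells exposed to compound for four days; 0% = vehicle DMSO and 100% = killing by high DMSO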
# [13] = LFS_MB_2R medulloblastoma cell growth inhibition, synergistic combos for chromothripsis tumors, cisplatin combos (AID 1671457); conditions: LFS_MB_2R medulloblastoma cells, stronger effect = higher value;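 also: cells exposed to compound for four days before readout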
# [14] = MDA-MB-436 breast carcinoma cell growth inhibition, synergistic combos for chromothripsis tumors, BGB or cisplatin combos (AID 1671458; call rule not given here;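 also: cells exposed for 96 hours; 0% = vehicle DMSO and 100% = killing by high DMSO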); conditions: MDA-MB-436 breast carcinoma growth inhibition, drug combinations, stronger effect = higher value
# [15] = UWB1.289_BRCA1 ovarian cancer growth, cell-based, BGB or cisplatin combinations (AID 1671459); conditions: UWB1.289 BRCA1 ovarian carcinoma, drug combinations, stronger effect = higher value
# [16] = human astrocyte viability loss, single and combined drugs, cytotoxicity control for chromothriptic childhood tumor combination screen, cell-based, BGB or cisplatin IC20 combos (AID 1671460); conditions: Human astrocytes, drug combinations, stronger effect = higher value;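 also: cells exposed to compounds for 96 hours before viability readout; 0% = vehicle and 100% = killing control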
# [17] = growth inhibition of BT084 medulloblastoma cells, cell-based, ICGC_MB145, cisplatin and BGB IC40 combos (AID 1671461); conditions: drug combinations, stronger effect = higher value;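 also: cells exposed to drugs for 96 hours; 0% = vehicle DMSO and 100% = high DMSO full killing control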
# [18] = growth inhibition of RCMB18 medulloblastoma cells, cell-based, cisplatin and BGB IC40 combos (AID 1671462); conditions: stronger effect = higher value;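 also: cells exposed to compound for four days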
# [19] = growth inhibition of CRL1545 osteosarcoma cells, cell-based, cisplatin and BGB IC20 combos (AID 1671464); conditions: stronger effect = higher value;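 also: cells exposed to compound for 96 hours before readout; 0% = vehicle DMSO and 100% = high DMSO killing control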
# [20] = stronger effect = lower value, cell number ratio, induced over uninduced
# [21] = measured here: relative caspase fold change +Dox/-Dox
# [22] = measured here: total cells with miR-34 induction, stronger effect = lower value
# [23] = measured here: total cells without miR-34 induction
# [24] = measured here: combination with BGB IC40, at 0.05 µM
# [25] = measured here: with BGB IC20 combination, at 0.5 µM
# [26] = measured here: with cisplatin IC20 combination, at 0.5 µM
# [27] = measured here: combination with cisplatin, at 0.5 µM
# [28] = measured here: combination with cisplatin, at 5 µM
smiles,measurement,setting,value
CC(C)n1nnc2cc(C(=O)O)ccc21,remaining activity,[1],115% (inactive)
same,fold change,[2]; [20],0.911 (inactive)
same,fold change,[2]; [21],1.97
same,cell count,[2]; [22],7770
same,cell count,[2]; [23],8530
same,z-score,[3],0.275 (inactive)
O=C(COc1cccc2c(=O)[nH]ccc12)c1ccccc1,remaining activity,[1],129% (inactive)
same,fold change,[2]; [20],0.93 (inactive) and 0.917 (inactive)
same,fold change,[2]; [21],0.39 and 1.29
same,cell count,[2]; [22],8870 and 8400
same,cell count,[2]; [23],9530 and 9170
same,z-score,"[4]; MELAS cybrid survival, CellTiter-Glo 48 h, stronger effect = higher value",-0.468 (inactive)
same,z-score,"[4]; Rieske KO mouse fibroblast survival, CellTiter-Glo 72 h",0.438
same,z-score,[3],-0.28 (inactive)
same,inhibition,"[5]; at 0.5 µM, stronger effect = higher value",-16.5% (inactive)
same,inhibition,"[5]; measured here: combination with BGB IC20, at 0.005 µM",-16.8%
same,inhibition,"[5]; measured here: combination with BGB IC40, at 0.005 µM",-36.3%
same,inhibition,[5]; [24],-53.7%
same,inhibition,"[5]; measured here: combination with cisplatin, at 0.5 µM, stronger effect = higher value",-36.1%
same,inhibition,"[5]; measured here: combination with cisplatin, at 5 µM, stronger effect = higher value",-39.6%
same,inhibition,"[6]; BGB combo, at 5 µM",-30.5%
same,inhibition,[6]; at 0.5 µM,-19.3% (inactive)
same,inhibition,"[6]; cisplatin combo, at 5 µM",0.128%
same,inhibition,[6]; [25],-14.4%
same,inhibition,[6]; [26],-33.6%
same,inhibition,"[6]; single agent, at 5 µM",5.27%
same,inhibition,"[7]; BGB IC20 combo, at 0.005 µM",-2.15%
same,inhibition,"[7]; BGB IC40 combo, at 0.005 µM",-17.7%
same,inhibition,"[7]; BGB IC40 combo, at 0.05 µM",-10.1%
same,inhibition,[7]; at 0.5 µM,-21.4% (inactive)
same,inhibition,"[7]; cisplatin combo, at 0.05 µM",-14.1%
same,inhibition,"[7]; cisplatin combo, at 0.5 µM",-12.6%
same,inhibition,"[7]; cisplatin combo, at 5 µM",-29.1%
same,inhibition,"[7]; measured here: 5 uM single agent, at 5 µM",-6.87%
same,inhibition,[8]; at 0.5 µM,-3.67% (inactive)
same,inhibition,[8]; [24],3.04%
same,inhibition,[8]; [27],4.91%
same,inhibition,[8]; [28],-55.9%
same,inhibition,[9]; at 0.5 µM,-2.5% (inactive)
same,inhibition,"[9]; measured here: with BGB IC20, at 0.5 µM",-2.96%
same,inhibition,"[9]; measured here: with BGB IC20, at 5 µM",-14.8%
same,inhibition,"[9]; measured here: with cisplatin IC20, at 0.5 µM",-15.8%
same,inhibition,"[9]; measured here: with cisplatin IC20, at 5 µM",-9.52%
same,inhibition,"[9]; single agent, at 5 µM",-11.8%
same,inhibition,[10]; at 0.5 µM,-77.2% (inactive)
same,inhibition,"[10]; measured here: combination with BGB at IC20, at 0.5 µM",-43.7%
same,inhibition,"[10]; measured here: combination with cisplatin at IC20, at 0.5 µM",-122%
same,inhibition,[11]; at 0.5 µM,-12.7% (inactive)
same,inhibition,"[11]; measured here: combo with BGB at IC20, at 0.5 µM",-9.35%
same,inhibition,"[11]; measured here: combo with cisplatin at IC20, at 0.5 µM",-24.1%
same,inhibition,[12]; at 0.5 µM,-8.68% (inactive)
same,inhibition,"[12]; measured here: inhibition with BGB combination, at 0.05 µM",-22.4%
same,inhibition,"[12]; measured here: inhibition with cisplatin combination, at 0.05 µM",-23.8%
same,inhibition,[13]; at 0.5 µM,-15.2% (inactive)
same,inhibition,[13]; [27],-23.3%
same,inhibition,[13]; [28],-11.3%
same,inhibition,[14]; at 0.5 µM,-8.48% (inactive)
same,inhibition,"[14]; measured here: BGB combination, at 0.5 µM",-12.1%
same,inhibition,"[14]; measured here: BGB combination, at 5 µM",-20.7%
same,inhibition,"[14]; measured here: cisplatin combination, at 0.5 µM",-11.8%
same,inhibition,"[14]; measured here: cisplatin combination, at 5 µM",-15.5%
same,inhibition,"[15]; BGB combination, concentration series, at 5 µM",17.1%
same,inhibition,[15]; at 0.5 µM,-4.72% (inactive)
same,inhibition,"[15]; cisplatin combination, concentration series, at 5 µM",-1.24%
same,inhibition,[16]; at 0.5 µM,18.8% (inactive)
same,inhibition,"[16]; measured here: combo with BGB IC20, at 0.5 µM",3.19%
same,inhibition,"[16]; measured here: combo with cisplatin IC20, at 0.5 µM",27.2%
same,inhibition,[17]; at 0.5 µM,-16.5% (inactive)
same,inhibition,"[17]; cisplatin combination, at 0.5 µM",-34.9%
same,inhibition,"[17]; cisplatin combination, at 5 µM",-2.7%
same,inhibition,"[17]; measured here: BGB IC40 combination 0.05 uM, at 0.05 µM",-29.5%
same,inhibition,"[17]; single agent, at 5 µM",2.36%
same,inhibition,[18]; at 0.5 µM,-1.53% (inactive)
same,inhibition,"[18]; cisplatin combo, at 5 µM",-22.8%
same,inhibition,"[18]; measured here: BGB IC40 combination, at 0.05 µM",-14.7%
same,inhibition,[18]; [27],-4%
same,inhibition,"[18]; single agent, at 5 µM",-18.5%
same,inhibition,[19]; at 0.5 µM,-12.7% (inactive)
same,inhibition,[19]; [25],-33.3%
same,inhibition,[19]; [26],-4%
same,inhibition,"[19]; single agent, at 0.05 µM",2.29%
same,inhibition,"[19]; single agent, at 5 µM",-29.9%
